# About 83,000 compounds went through this panel and 20% of them were active in at least one assay; those are over-represented in the sample as a whole.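 Method: cells in 96-well plates; compound added at one concentration; 48 h incubation; percent growth measured; values under 10 scored active.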 A number with no mark means an inactive call. Activity calls are given as the source filed them.
# Test system: HL-60(TB) leukemia
# Assay: NCI-60 one-dose screen, 48 h (100 = growth as untreated, 0 = no growth, -100 = all killed)
# Conditions: 10 µM unless noted
row,SMILES,growth
1,COc1ccc(N=C2CSc3nnc(-c4cc(F)c(Cl)cc4Cl)n3N2)cc1,-48% (active)
2,COc1ccc(/C(C)=N/NC(=O)CSc2nc3ccccc3c(=O)n2Cc2ccc(S(N)(=O)=O)cc2)c(OC)c1,102%
3,NC(=S)N/N=C/c1ccc(Cl)s1,102%
4,CN(C)CCN(Cc1ccccc1)c1ccc2ccccc2n1,89.7%
5,C=C(C)[C@@H]1CC[C@]2(N=C=O)CC[C@]3(C)[C@H](CC[C@@H]4[C@@]5(C)Cc6c([nH]c7ccccc67)C(C)(C)[C@@H]5CC[C@]43C)[C@@H]12,46.2%
6,Cc1cc(SCc2ccccc2)nc(N)n1,119%
7,COc1ccc(C)cc1OC,94.3%
8,NC(=O)c1cc(I)ccc1NC(=O)/C=C/c1ccccc1Cl,-34.5% (active)
9,COc1cccc(CNc2nnc(C)c(C)n2)c1O,95.9%
10,Nc1ccc(-c2nc3ccc4[nH]ncc4c3c3c2CCCC3)cc1F,8.91% (active)
11,NC(=S)CN1CCOCC1,-12.8% (active)
12,CN(C)CC(O)c1ccc(/C=C/c2ccc(Cl)cc2)cc1 (stereo not given),-43.6% (active)
13,N#Cc1nc(-c2ccc(F)cc2)oc1S(=O)(=O)N1CCCCC1,32.4%
14,C=C1C(=O)O[C@H]2[C@H]1CC/C(C(=O)Nc1ccc(OC)c(C(N)=O)c1O)=C\CC[C@@]1(C)O[C@@H]21,0.316% (active)
15,COc1cc(-c2nc3occn3c2-c2ccnc(NCCCNS(=O)(=O)c3ccc(O)cc3)n2)ccc1F,95.3%
16,O=C(NCc1ccco1)C1CCN(S(=O)(=O)c2ccc(Cl)cc2)CC1,19.1%
17,COc1ccc(N2CCC(=S)NC2=S)cc1,99%
18,N#C/C(=N\Nc1ccccc1)C(=O)Nc1cc(-c2ccccc2)nn1-c1ccccc1,35.4%
19,Cc1cccc2c(=O)c3c(sc12)c(NCCCNCCO)nc1ccccc13,14.6%
20,CC1CC2C3CCC4=CC(=O)CCC4(C)C3CCC2(C)C1(O)C(=O)CO (stereo not given),75.4%

row,SMILES,growth
1,C[N+](C)(C)CCOC(OCC[N+](C)(C)C)(c1ccccc1)c1ccccc1,110%
2,Cn1c(=O)c(F)c(Nc2ccc(I)cc2F)c2c(=O)n(C[C@@H](O)CO)cnc21,15.8%
3,Cc1cc(C)c(NC(=O)c2sc3nc4c(cc3c2N)CCCCCC4)c(C)c1,-20.2% (active)
4,NS(=O)(=O)Oc1ccc(NC(=O)C2CCCCCC2)cc1,99.2%
5,CSc1ccc(-c2ccccc(=O)c2O)cc1,-40.1% (active)
6,CCCCCCCCCCCCCCCCCC[S+](C)CC (stereo not given),13%
7,FC(F)(F)c1cccc(-c2nnn(Cc3cc(-c4cccc(Cl)c4)no3)n2)c1,108%
8,COc1cccc(-c2nn(-c3ccccc3)cc2-c2ccnc(NCCCNS(=O)(=O)c3ccc(C(F)(F)F)cc3)c2)c1,12.4%
9,CCOC(=O)C1OC1c1ccccc1 (stereo not given),97%
10,Cc1ccc(C(SCC(N)C(=O)O)(c2ccc(C)cc2)c2ccc(C)cc2)cc1 (stereo not given),-17% (active)
11,COc1ccc(-c2cc(/C=C3\C(=O)Nc4ccc(OC)cc43)[nH]n2)cc1,-0.36% (active)
12,Clc1cccc(Nc2nc(Nc3cnc4ccccc4c3)c3[nH]cnc3n2)c1,121%
13,COc1ccc(N=C(c2ccccc2)C2C(=O)c3ccccc3C2=O)cc1,61.3%
14,COc1ccccc1/C=N\Nc1ccc([N+](=O)[O-])cn1,89.5%
15,CC(C)Oc1nc2c(c(=O)n(C)c(=O)n2C)n1C,95.3%
16,Cc1nn(-c2ccc(F)cc2)c2ncnc(Oc3ccc(NC(=O)Nc4ccc(Cl)c(C(F)(F)F)c4)cc3)c12,99%
17,COc1cc2oc(-c3cccc(C(=O)Nc4ccc(Cl)cc4)c3)cc(=O)c2c(O)c1OC,85.6%
18,O=C(Cn1c[n+](CC(=O)c2ccc([N+](=O)[O-])cc2)c2ccccc21)Nc1cccc2cccnc12,61.9%
19,CC[C@H](CC[C@@H](C)[C@H]1CC[C@H]2[C@@H]3CC=C4C[C@@H](OCCc5nn[nH]n5)CC[C@]4(C)[C@H]3CC[C@]12C)C(C)C,103%
20,Cc1nc2sc(C(=O)Nc3cccc4ccccc34)c(N)c2cc1C(=O)/C=C/c1ccccc1,4.48% (active)

# — PubChem BioAssay (NCI)
